# Many of the other results were omitted from the sample, so hits are more common in it than they were.
# AMA1 RON2 block: qHTS for Inhibitors of AMA1-RON; Towards Development of Antimalarial Drug Lead: Primary Screen; 360,000 compounds, 0.2% hits; Potency, µM (series often up to 58.2 µM), inactives show at the top dose activity change, negative = inhibition, hits mostly inhibitors; AlphaScreen AMA1-biotinylated RON2 peptide binding; Plasmodium falciparum AMA1 (3D7) - RON2 peptide interaction; active means well fitted inhibition curve with a large enough effect; inconclusive means small, poorly fitted or top-dose-only effect; inactive means no such curve, though single readings can be large or run the other way;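 further: potency means the concentration at half of the fitted maximal effect; 0% = vehicle wells and -100% = peptide control; nearly all actives have a fitted effect of over 45% in size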
#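 AMA1 (3D7) with his tag at 25 nM final met compounds first, then biotinylated RON2 peptide at 25 nM; detection used donor plus acceptor beads, 10 µg/mL apiece, read by AlphaScreen after 30 min at room temperature.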
# Shiga inhibitor: A qHTS for Small Molecule Inhibitors of Shiga Toxin; Vero cells, Shiga toxin protein synthesis inhibition reporter; inhibition, % at 38.7 µM; 290,000 compounds, 9.2% hits; AID 2315, 2010; in the data active means inhibition mostly above about 28%, no sharp cut-off; inactive means mostly below about 43%; further: 0% is about no effect
# Cycloheximide cs: Cycloheximide Counterscreen for Small Molecule Inhibitors of Shiga Toxin | cell reporter, cycloheximide protein synthesis inhibition counterscreen | max response, % | 300,000 compounds, 12% hits | AID 2314, 2010; in the data active means max response mostly above about 13%, no sharp cut-off; inactive means mostly below about 14%; further: read at 38.3 µM for the half of the compounds with a filed dose; 0% is about no effect
# Marburg entry inh: qHTS for inhibitors of binding or entry into cells for Marburg Virus | Marburg virus pseudotyped entry inhibition, cell reporter | Potency, µM (titrated, usually from 37.8 µM), inactives show at the highest dose activity change, negative = inhibition, usual class: inhibitors | 300,000 compounds, 1.8% hits | AID 540276, 2011; calls by dose curve; tested in HEK293 cells; further: potency means the concentration at half of the fitted maximal effect; on the % scale 0 is the no-effect control and ±100 the full control effect
# LASV entry inh: qHTS for Inhibitors of binding or entry into cells for Lassa Virus; Lassa virus pseudotype entry inhibition, cell reporter; 300,000 compounds, 1.2% hits; Potency, µM (doses to about 37.9 µM), without a hit: at the top dose activity change, negative = inhibition, usual class: inhibitors; calls by dose curve; tested in HEK293 cells; further: potency means the concentration at half of the fitted maximal effect; on the % scale 0 is the no-effect control and ±100 the full control effect; nearly all actives have a fitted effect of over 50% in size
# Starred values were filed as active, the others as inactive; ? = inconclusive; · = no result given; [ ] = remark or other dose.
SMILES,AMA1 RON2 block,Shiga inhibitor,Cycloheximide cs,Marburg entry inh,LASV entry inh
CCOc1ccc(-n2c(=O)c3c4c(sc3n(Cc3cccc(Cl)c3)c2=O)CCCC4)cc1,·,·,·,19%[46.1 µM],?
Cc1ccsc1CNc1ncnc2ccc(-c3c(C)noc3C)cc12,·,57*,28,·,·
Cc1cc(=O)[nH]c(N/N=C/c2ccccn2)n1,-42%,-34,14*,2.6µM*,7.1µM*
Cc1ccc2nc(Cl)c3cc(C(=O)N(CCN(C)C)Cc4ccco4)sc3c2c1,-21%,-46,-16,?,-27%
COc1ccc(/C=N/Nc2ccccn2)cc1OC,32%,94*,54*,?,-2%[46.1 µM]
COc1ccc2c(c1)c(=O)cc(-c1ccccc1)n2C,-7%,49*,22*,2%,?
Cc1ccc(NC(=O)C(C)Sc2nnc3n2CCCCC3)cc1S(=O)(=O)N1CCOCC1 (stereo not given),-5%,·,·,·,·
COc1ccc(C(=O)Nc2ccccc2C(N)=O)cc1,7%,94*,27*,25%,-1%
O=C(N/N=C/c1cccc2ccccc12)c1ccncc1,17%,15,14,·,·
O=C(NC(=S)Nc1ccccc1Cl)C1CC1,-10%,38,45*,·,·
CCOC(=O)c1c(C)[nH]c(C(=O)OCC(=O)c2ccccc2)c1C,-16%,·,·,?,?
O=[N+]([O-])c1ccccc1/C=N/OCc1ccccc1,-15%,104*,31*,?,?
Cc1ccn2cc(CSc3ccccc3)nc2c1,-14%,111*,47*,?,?
COc1cc(-c2ccc(Nc3ccccc3C(=O)O)c(OC)c2)ccc1Nc1ccccc1C(=O)O,18µM*,13,-1,?,?
CN(C)c1ccc(CNC2CC(C)(C)NC(C)(C)C2)cc1,-2%,18,-1,?,12µM*
CCN1CCN(C(c2ccccn2)c2c(NC(=O)c3ccccc3)sc(C)c2C)CC1 (stereo not given),1%,-16,-5,10µM*,?
c1ccc(N2N=C(c3cccs3)CC2c2ccco2)cc1 (stereo not given),170%,27,6,22%,24%
Cc1cccnc1NC(=O)c1ccc2nc(N)sc2c1,-7%,73*,28*,?,-4%
O=C(CSCC(=O)Nc1ccccc1)N/N=C/c1c(O)ccc2ccccc12,28%,8,19,?,26µM*
O=C(NCc1ccccc1F)c1ccc(CN2CC(=O)N3CCCCC3C2=O)cc1 (stereo not given),·,·,·,·,4%[46.1 µM]
C[C@@H]1CN([C@@H](C)CO)C(=O)c2cc(NC(=O)C3CCCCC3)ccc2O[C@@H](C)CCCCO[C@@H]1CN(C)C(=O)CCCN(C)C,3%,·,·,·,·
Cc1occc1-c1nc(-c2ccncc2)no1,-10%,80*,34*,13%,39%[14.3 µM]
COCC1CCN(C(=O)c2cc(COc3cncc(Cl)c3)on2)C1 (stereo not given),13%,-3,-3,·,·
Cc1cccc(N/N=C/c2ccc(O)c(O)c2O)c1,?,12,0,·,·
CCN1CCSc2ccc(C(=O)NCc3ccccc3F)cc21,-18%,31,7,·,·
SMILES,AMA1 RON2 block,Shiga inhibitor,Cycloheximide cs,Marburg entry inh,LASV entry inh
COCCN1CC(CNC(=O)c2cc(COc3ccccc3SC)on2)CC1=O (stereo not given),-5%,20,12*,18%,12%
O=c1sc2ccccc2n1CCCOc1ccccc1,51%,119*,42*,5%[46.1 µM],26%
COc1ccc(NC(=O)c2ccc(COc3ccccc3OC)o2)cc1OC,3%,6,3,2%[46.1 µM],-6%[46.1 µM]
Cc1ccc(C(=O)N/N=C\c2cc3c(cc2Br)OCO3)s1,-1%,15,-1,?,11µM*
COCCn1c(COc2ccc(OC)cc2)nc2ccccc21,1%,49*,22*,-16%,12%
CCN1C(=O)[C@H]2[C@H]3[C@H](O)[C@H](O)C/C(=N/NC(=O)OCc4ccccc4)[C@@H]3CC[C@@H]2C1=O,·,·,·,-8%[14.2 µM],·
CN(C)c1ccc(CNC(=O)C2(C)Cc3c(-c4cccc(C(N)=O)c4)ccnc3O2)cc1 (stereo not given),-17%,·,·,·,·
